Results on 62 compounds are retold here after ChEMBL document CHEMBL3988442, “University of Dundee, Small-Polar-MMV Screening Library” (2021).

Out of some 69,000 compounds screened, about 950 (1.4%) showed an effect of 50% or more. The sample holds strong results, similar compounds and a random draw of the others, so the mix is not that of the screen.

In this assay the test system is Mycobacterium tuberculosis. The experiment in a line: Cornell M. t heat shock assay. Also: in the data most compounds retested in dose-response had high values. Set-up: dose or concentration left out as unconfirmed. Type of assay: functional, organism-based.
Turning to `COc1ccc(CN2C[C@@H](OCc3ccccn3)[C@H]3COC[C@H]32)cc1.O=C(O)C(F)(F)F.O=C(O)C(F)(F)F`, the “Percent Effect” value is -14.6%.

`CN(C)c1nc2c(c(N3CCc4c(c(CO)nn4C)C3)n1)CCNC2`: the “Percent Effect” value is -14.09%.

With `COCCNC(=O)Cn1c(-c2ccc(F)cc2)nc(C)c(CCO)c1=O`, the “Percent Effect” value is listed as 29.85%.

Turning to `CC(C)Oc1cccc(CN2CCC(c3n[nH]c4ncccc34)CC2)c1`, the “Percent Effect” value is -24.22%.

Turning to `Cc1ncsc1C(=O)N1CCCCC1c1cc2nc(C)c(C)c(O)n2n1` (configuration not stated), the “Percent Effect” value was -18.91%.

On to `CNC(=O)CC1CCN(Cc2nc(-c3cccc(Cl)c3)oc2C)CC1`, for which the “Percent Effect” value is reported as 52.75%.

Consider `CNc1cc(C2CN(Cc3scnc3C)CCO2)nc(C)n1` (configuration not stated), for which the “Percent Effect” value is 67.88%.

Regarding `CC(=O)Nc1nc(C(=O)NCc2ccc(N3CCCC3)nc2)cs1`, the “Percent Effect” value was determined as -13.06%.

With `Cl.c1cncc(CNCc2cccs2)c1`, the “Percent Effect” value is 5.045%.

With `O=C(NCC1CC1)C1CN(Cc2ccncc2)Cc2ccnn2C1.O=C(O)C(F)(F)F.O=C(O)C(F)(F)F.O=C(O)C(F)(F)F` (configuration not stated), the “Percent Effect” value came to -17.14%.

In the case of `CC(C)N1Cc2c(C(=O)N3CCOCC3)nn(C)c2C1.O=C(O)C(F)(F)F.O=C(O)C(F)(F)F`, the “Percent Effect” value is on record as -12.04%.

In the case of `CC(C)CN1CC(O)CN(C(=O)c2cccc(C(F)(F)F)c2)CC1=O` (configuration not stated), the “Percent Effect” value is 3.734%.

For `CCNC(c1ccc(Br)cc1)c1cccnc1` (configuration not stated), the “Percent Effect” value was 0.8227%.

Regarding `CCN(CC)Cc1ccc(C(=O)N2CCN(CC(C)O)CC2)o1` (configuration not stated), the “Percent Effect” value was found to be 61.39%.

Regarding `COc1ccc(CNC(Cn2cncn2)c2ccccc2)cc1C` (configuration not stated), the “Percent Effect” value was 7.595%.

For `Cn1cc2c(n1)C(CNCc1ccco1)OCC2.O=C(O)C(F)(F)F.O=C(O)C(F)(F)F` (configuration not stated), the “Percent Effect” value amounted to -43.95%.

`COc1ccc(-c2nnc(CNCCn3cccn3)o2)cc1`: the “Percent Effect” value is -11.96%.

As for `Cn1cccc1C1CCCN1Cc1noc(C(C)(C)C)n1` (configuration not stated), the “Percent Effect” value was -40.09%.

With `CC(Cn1cccn1)NCc1csc(COc2ccc(F)cc2)n1` (configuration not stated), the “Percent Effect” value was determined as 104%.

Regarding `Cc1cc(=O)n(CC(=O)NCCC(C)C)c(-c2cccc(Cl)c2)n1`, the “Percent Effect” value was determined as 9.879%.

Consider `Cc1nc(Nc2nnc(C)s2)cc(C2CCCN2)n1.Cl` (configuration not stated), for which the “Percent Effect” value is on record as -7.337%.

Turning to `CC(Nc1nc(-c2ccncc2)nc2c1CCNC2)c1ccccc1` (configuration not stated), the “Percent Effect” value is 18.8%.

`CN1CC(=O)N(c2cccc(F)c2)CC12CCN(Cc1cnn(C)c1)C2.O=C(O)C(F)(F)F.O=C(O)C(F)(F)F` (configuration not stated): the “Percent Effect” value was -4.947%.

For `Cc1ccc(-c2nc(CN3CCn4c(C)nnc4C3)cs2)o1`, the “Percent Effect” value is listed as -2.255%.

As to `CC1CN(CC(=O)NCCc2ccccc2)CCN1c1nccs1` (configuration not stated), the “Percent Effect” value was determined as -17%.

For `Cc1ccc(CN2CC3(CCN(C(=O)c4cccnc4)C3)C2)o1.O=C(O)C(F)(F)F.O=C(O)C(F)(F)F`, the “Percent Effect” value is 25.41%.

Turning to `Cn1ccnc1-c1ccc(NCCC2COc3ccccc3O2)nn1` (configuration not stated), the “Percent Effect” value is on record as 44.06%.

For the compound `C[C@@H]1CN(C2CCN(Cc3nn(C)c4cccc(Cl)c34)CC2)C[C@H](C)O1`, the “Percent Effect” value is given as -2.477%.

For the compound `CCOCC1CN(CC2CCC2)Cc2nnn(CC3CC3)c21` (configuration not stated), the “Percent Effect” value is recorded as 57.51%.

Consider `CN1[C@H](CN2CCCC2)C[C@@H]2CN(C(=O)Cc3ccsc3)CC[C@@H]21.O=C(O)C(F)(F)F.O=C(O)C(F)(F)F`, for which the “Percent Effect” value is listed as -7.166%.

`CCc1cc(N(C)Cc2cc[nH]n2)n2nc(C)c(C)c2n1`: the “Percent Effect” value worked out at 19.05%.

In the case of `Cc1csc(C(Cc2ccsc2)NC(=O)Cn2cccnc2=O)n1` (configuration not stated), the “Percent Effect” value is reported as -16.84%.

On to `COc1ccc(CNC(C)c2cccc(Br)c2)c(OC)c1OC.Cl` (configuration not stated), for which the “Percent Effect” value is -10.84%.

As for `CSCCC1c2nc[nH]c2CCN1Cc1ccccc1C#N` (configuration not stated), the “Percent Effect” value was found to be 12.31%.

In the case of `O=C(O)C(F)(F)F.O=C1[C@H]2CN(CC3CC3)C[C@H]2CN1c1ccsc1`, the “Percent Effect” value is 20.81%.

Take `O=C1CCNc2ccc(F)cc2CN1Cc1ccco1`: the “Percent Effect” value is recorded as 32.83%.

On to `Cc1ccc(Oc2cc(F)ccc2O[C@@H]2CCC[C@@H](N)[C@H]2O)cc1`, for which the “Percent Effect” value came out at 103.2%.

In the case of `CSc1ccc(CN(CCO)Cc2nccn2C)cc1`, the “Percent Effect” value amounted to -17.8%.

In the case of `N#Cc1ncn(Cc2c(F)cccc2Cl)n1`, the “Percent Effect” value was found to be -2.259%.

For the compound `COCCNC(=O)c1cccnc1Oc1ccc(Cl)cc1`, the “Percent Effect” value came to 50.01%.

Turning to `CN(C)C(c1ccccn1)[C@H]1CC[C@H](CNC(=O)CC2CCCC2)CC1` (some centres not stated), the “Percent Effect” value is reported as -9.462%.

As to `COc1ncccc1CN1C[C@@H]2COC[C@]2(CNS(C)(=O)=O)C1.O=C(O)C(F)(F)F.O=C(O)C(F)(F)F`, the “Percent Effect” value is -54.94%.

Take `Cn1ncc2c1C(COCC1CC1)N(Cc1ccoc1)CC2.O=C(O)C(F)(F)F.O=C(O)C(F)(F)F` (configuration not stated): the “Percent Effect” value is given as -34.45%.

For `O=C(O)C(F)(F)F.O=C(O)C(F)(F)F.O=C1CC(c2ccncc2)C2(CCN(CC3CC3)CC2)N1` (configuration not stated), the “Percent Effect” value is listed as -16.85%.

For `Cc1ccc(CN(Cc2cccnc2)C2CC(C)(C)NC(C)(C)C2)s1.O=C(O)CC(O)(CC(=O)O)C(=O)O`, the “Percent Effect” value came out at -4.253%.

On to `Cc1nc(C2CCNCC2)cc(N(C)Cc2cc3cc(F)ccc3[nH]2)n1`, for which the “Percent Effect” value is 81.43%.

Turning to `O=C(O)C(F)(F)F.O=C(c1cnccn1)N1CCC2(CC1)CCN(Cc1ccccn1)C2=O`, the “Percent Effect” value is reported as -24.58%.

Consider `CCCc1nc(NCCc2ccccc2)c2c(n1)c(C)nn2CC`, for which the “Percent Effect” value is 91.68%.

In the case of `CC(C)NC(=O)N1CCc2ncnc(-c3ccncc3)c2CC1.O=C(O)C(F)(F)F`, the “Percent Effect” value worked out at 36.54%.

For `O=C(O)C(F)(F)F.c1ccc2c(c1)N(CC1CCOC1)CC21CCN(c2cnccn2)CC1` (configuration not stated), the “Percent Effect” value was 16.03%.

As for `O=C(O)C(F)(F)F.O=C(O)C(F)(F)F.O=C(c1cccnc1)N1Cc2nccn2CC(COc2cccnc2)C1` (configuration not stated), the “Percent Effect” value came out at -22.14%.

On to `Cc1cc(=O)[nH]c(-n2nc(C)c(CCC(=O)NCC(C)C)c2C)n1`, for which the “Percent Effect” value worked out at 98.01%.

For the compound `CC(C)Cn1cnc2ccc(NC(=O)CCCn3cccn3)cc2c1=O`, the “Percent Effect” value came to 60.75%.

With `Cc1ccc(CN2CCC3(CC2)C(=O)N(C)c2ccccc23)s1.O=C(O)C(F)(F)F`, the “Percent Effect” value is on record as 67.96%.

`Cn1ccnc1CN1CC[C@H]2CO[C@H](CNc3ncccn3)[C@H]2C1.O=C(O)C(F)(F)F.O=C(O)C(F)(F)F.O=C(O)C(F)(F)F`: the “Percent Effect” value amounted to -17.85%.

`Cc1cc2c(=O)n3c(nc2s1)CCN(Cc1c[nH]cn1)CC3.Cl`: the “Percent Effect” value is given as -21.28%.

On to `CCN(CC)C(=O)CCCNC(=O)c1csc(NC2CC2)n1`, for which the “Percent Effect” value turned out to be -1.337%.

Regarding `Cc1nc(CN2CCCC(N(C)CCc3cccs3)C2)no1` (configuration not stated), the “Percent Effect” value is on record as 86.93%.

`CCn1nc(C(C)C)cc1C(=O)NCCCOC`: the “Percent Effect” value is recorded as 4.35%.

`Cc1ccc(C(=O)Nc2cn[nH]c2)cc1F`: the “Percent Effect” value was determined as -0.1311%.

Take `O=C(NCCCNc1ccc(C(F)(F)F)cn1)c1ccccc1`: the “Percent Effect” value is 26.28%.

With `Cc1csc(CN2CC[C@H]3C[C@H](c4nc(C)no4)O[C@@H]3C2)n1.O=C(O)C(F)(F)F`, the “Percent Effect” value is recorded as -42.3%.
